Source: PubChem BioAssay (several laboratories)
Sampled rows, rich in hits. Any-hit rate of the full collection: about 3.2%.
ERa coact inh: ER-alpha (human) coactivator binding inhibition; TR-FRET ER-alpha LBD / SRC-1 peptide, estradiol-bound; AID 629; P03372; inhibition, % at 25.6 µM; 1.7% of 86,000 active; in the data active = inhibition above about 50%
MT1-MMP txn act: activates MT1-MMP transcription; HT1080 MT1-MMP promoter luciferase reporter, luminescence, overnight; hits give high values; activation factor at 10 µM; 0.16% of 86,000 active; AID 750;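 active = activation factor of at least 2 for MT1-MMP transcription at 10 µM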
ERa coact pot: enhances coactivator binding to human estrogen receptor alpha; P03372; TR-FRET ERalpha-LBD/SRC-Cy5 coactivator binding, 2 h; 100 = basal binding, no effect; coactivator binding (% of control), % at 25.6 µM; 1.3% of 86,000 active; in the data active = activity above about 200%;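 also: binding measured in presence of low estradiol as agonist stimulus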
Candida biofilm: kills Candida albicans biofilms | 0.14% of 85,000 active | inhibition, % at 6 µM | C. albicans biofilm + clotrimazole, Alamar Blue | AID 834;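 active = inhibition above 20%; inactive = inhibition below 20%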;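 also: preformed 24 hr biofilms exposed to compound for 48 hr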
EphB4 antag: EphB4-ephrin-B2 interaction antagonism | P54760 | EphB4 LBD / TNYL-RAW-Alexa532 peptide, fluorescence polarization | inhibition, % at 7 µM | 0.15% of 97,000 active;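 active = inhibition above the screen-wide mean inhibition plus 3 SD, cut at about 15% in these data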
Target sequence (P54760 whole entry, looked up, the tested form may be a part): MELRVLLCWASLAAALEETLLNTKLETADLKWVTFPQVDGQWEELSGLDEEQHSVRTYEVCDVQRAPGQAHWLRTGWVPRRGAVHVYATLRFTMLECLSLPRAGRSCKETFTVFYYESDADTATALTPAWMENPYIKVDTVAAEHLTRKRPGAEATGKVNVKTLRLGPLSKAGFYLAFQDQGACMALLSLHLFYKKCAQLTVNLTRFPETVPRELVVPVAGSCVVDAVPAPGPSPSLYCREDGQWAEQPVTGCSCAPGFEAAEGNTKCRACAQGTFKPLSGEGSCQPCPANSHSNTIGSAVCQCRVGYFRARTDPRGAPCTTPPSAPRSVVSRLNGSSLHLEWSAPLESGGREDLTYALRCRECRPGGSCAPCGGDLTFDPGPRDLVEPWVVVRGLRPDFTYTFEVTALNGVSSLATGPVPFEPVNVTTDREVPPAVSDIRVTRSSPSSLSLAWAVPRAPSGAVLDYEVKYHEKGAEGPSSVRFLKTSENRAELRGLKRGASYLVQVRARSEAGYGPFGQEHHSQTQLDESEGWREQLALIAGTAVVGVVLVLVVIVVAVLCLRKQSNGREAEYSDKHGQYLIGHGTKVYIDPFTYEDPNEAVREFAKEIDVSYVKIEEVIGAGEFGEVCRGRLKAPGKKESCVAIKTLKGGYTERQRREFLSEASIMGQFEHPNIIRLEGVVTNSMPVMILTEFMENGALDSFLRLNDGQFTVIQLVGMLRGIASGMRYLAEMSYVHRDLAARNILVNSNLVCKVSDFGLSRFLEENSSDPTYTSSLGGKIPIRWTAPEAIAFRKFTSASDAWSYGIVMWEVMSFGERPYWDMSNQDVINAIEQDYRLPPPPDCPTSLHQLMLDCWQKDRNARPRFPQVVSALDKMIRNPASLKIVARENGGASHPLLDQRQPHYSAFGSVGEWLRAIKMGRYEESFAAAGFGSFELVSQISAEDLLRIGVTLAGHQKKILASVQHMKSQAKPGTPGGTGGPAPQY
ERb coact inh: ER-beta (human) coactivator binding inhibition; inhibition, % at 25.6 µM; TR-FRET ER-beta LBD / SRC1-Cy5 peptide binding; receptor agonist-loaded with 1 µM estradiol; Q92731; 1.3% of 86,000 active;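 active = compounds whose percent inhibition of the receptor-coactivator binding signal exceeds about 50% in the single-dose screen, limit read from the data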
A number is an active result; – = inactive; · = no result given; [ ] = remark or other dose.

SMILES	ERa coact inh	MT1-MMP txn act	ERa coact pot	Candida biofilm	EphB4 antag	ERb coact inh
COc1ccc(-c2nnc3sc(-c4ccccn4)nn23)cc1	–	–	–	–	·	–
COc1ccc(OCC(=O)Nc2cc(-c3nn4c(C)nnc4s3)ccc2C)cc1	–	–	276[fluorescence artefact?]	–	–	–
Cn1c2ccccc2c2cc(C(=O)N3CCN(CCO)CC3)sc21	·	·	·	·	–	·
CCc1ccccc1NS(=O)(=O)c1ccc(SC)cc1	66[fluorescence artefact?]	–	–	–	–	–
N#Cc1nc(-c2ccc(OCc3ccc(Cl)cc3)cc2)oc1N1CCC(C(N)=O)CC1	60.6[fluorescence artefact?]	–	–	–	–	–
O=c1oc2ccccc2n1CSc1nc2ccccc2s1	–	2.1	–	–	–	–
Cc1ccc(C2=Nc3ccccc3N=C(c3ccco3)C2)c(O)c1	·	·	·	·	–	·
COc1ccc(Cl)cc1NC(=O)C1CCCN(S(=O)(=O)c2cccc3nonc23)C1 (stereo not drawn)	–	·	–	–	–	–
COc1cccc(-n2c(SCC(N)=O)nc3c([nH]c4ccccc43)c2=O)c1	–	–	633[fluorescence artefact?]	–	·	–
COc1ccccc1CNC(=O)COC(=O)c1cnccn1	–	–	–	–	–	–
Cc1cc(-c2nc3ncccc3o2)ccc1NC(=O)CC(C)C	·	–	·	·	–	·
CCc1cc(C(=O)Nc2ccc(C)cc2Br)cs1	–	2	–	·	–	–
O=C(COC(=O)c1ccccc1C(=O)c1ccc(Cl)c([N+](=O)[O-])c1)NC1CCCCCC1	·	·	·	·	–	·
COc1ccccc1-n1cnnc1SCC(=O)c1cc(C)n(Cc2cccs2)c1C	–	–	–	–	–	–
O=C(CCNS(=O)(=O)c1cccc2nsnc12)NC1CCN(Cc2ccccc2)CC1	–	–	–	–	·	–
Clc1ccc(OCc2nn3c(-c4ccco4)nnc3s2)c(Cl)c1	66[fluorescence artefact?]	–	–	–	–	–
O=C(COC(=O)CCOc1ccccc1)NCc1ccco1	70	–	–	–	–	62[fluorescence artefact?]
Cc1cccc(-n2nc3c(c2NC(=O)c2ccc(Br)o2)CSC3)c1	–	·	211	–	–	–
Cc1nn(-c2ccccc2)c(C)c1C(=O)OCC(=O)N1CC(=O)Nc2ccccc21	–	–	–	–	–	–
CCOC(=O)C1=C(O)/C(=C\c2cccc(OC)c2)N=C1C	·	·	·	·	–	·
COc1ccccc1NC(=O)COc1ccc(C(=O)OCC(=O)N2CCCC2=O)cc1OC	–	–	349[fluorescence artefact?]	–	–	–
COc1ccc(C(=O)Nc2nnc(-c3ccco3)s2)cc1	–	·	462.7[fluorescence artefact?]	–	–	–
CC(/C=N\Nc1nnc2c(n1)[nH]c1c(C)cccc12)=C\c1ccco1	·	·	·	·	–	·
CC1CC(C(F)(F)C(F)(F)F)n2nc(C(=O)O)cc2N1 (stereo not drawn)	63.9	–	–	–	·	76.4[fluorescence artefact?]
COc1ccc(OC)c(C2CC(=O)N3CN(c4ccccc4)CSC3=C2C#N)c1 (stereo not drawn)	–	–	–	–	–	–
SMILES	ERa coact inh	MT1-MMP txn act	ERa coact pot	Candida biofilm	EphB4 antag	ERb coact inh
O=C(Nc1cccc(-c2nnc(-c3ccccc3)o2)c1)C1CCCCC1	–	–	208.0[fluorescence artefact?]	–	–	–
COc1ccccc1NC(=O)c1sc2nc(-c3ccco3)ccc2c1N	–	–	–	–	–	–
Cc1cncn1CCc1nc2c3ccccc3nc(=S)n2[nH]1	–	–	–	–	–	–
O=C(NC1CCN(Cc2ccccc2)CC1)C1CCN(c2nnc(-n3cccc3)s2)CC1	54[fluorescence artefact?]	–	–	–	·	–
CCN1CCn2c3c(c4cc(C)ccc42)CCCC31 (stereo not drawn)	–	–	–	–	–	56[fluorescence artefact?]
O=C(NCCN1CCCCCC1)c1ccc(CS(=O)(=O)c2ccc(Br)cc2)o1	81[fluorescence artefact?]	·	–	–	–	–
COc1ccc(S(=O)(=O)n2ccc(-c3ccc(OCCN(C)c4ccccn4)cc3)n2)cc1	·	·	·	·	–	·
Cc1sc(NC(=O)CSc2nnc(COc3ccccc3)n2C)c(C#N)c1C	–	–	–	–	–	–
Cc1ccc(-c2nn3c(C)nnc3s2)cc1NC(=O)c1ccc(OC(C)C)cc1	–	–	–	–	–	–
Cc1csc2ncc(C(=O)Nc3ccc4c(c3)OCCO4)c(=O)n12	–	–	–	–	·	–
O=C(NC1CCCCC1)c1ccc(COCC(F)(F)F)o1	–	–	–	–	–	–
Cc1ccc2nc(/C(C#N)=C\c3ccc(N4CCCCC4)c([N+](=O)[O-])c3)[nH]c2c1	82.0	–	–	–	–	–
Cc1occc1-c1nnc2sc(-c3ccc(-c4ccc(Cl)cc4)o3)nn12	·	–	·	·	·	·
O=C(NCc1ccco1)c1cccn2c(=O)c3cc4ccccc4cc3nc12	61.4[fluorescence artefact?]	–	–	–	–	–
O=[N+]([O-])c1ccc(/C=N/Nc2nc(N3CCCCCC3)nc(N3CCCCCC3)n2)o1	–	–	–	–	–	96[fluorescence artefact?]
Cc1nc2c(F)c(F)c(C(F)(F)F)c(F)c2[nH]1	–	–	–	–	·	–
COc1ccc2cc(CN(CC3CCCO3)S(=O)(=O)c3ccccc3Cl)c(=O)[nH]c2c1 (stereo not drawn)	–	–	–	–	–	–
Cc1ccc(OCC(=O)Nc2ccccc2N2CCOCC2)c(C)c1	–	–	–	–	–	–
Cc1cc2cc3c(cc2nc1SCC(=O)N1c2ccccc2CC1C)OCO3 (stereo not drawn)	51[fluorescence artefact?]	–	–	–	–	–
Cc1ccc(O)c(C2=Nc3ccccc3N=C(c3ccco3)C2)c1	–	–	228[fluorescence artefact?]	–	–	–
Cc1ccc(C)c(C(=O)Nc2c(C(N)=O)oc3ccccc23)c1	–	–	–	–	–	90.2[fluorescence artefact?]
COc1ccc(-c2nnn(Cc3ccccc3F)n2)cc1	–	2.3	–	–	–	–
Cn1c(CSc2nc3ccccc3s2)nc2ccccc21	–	–	282[fluorescence artefact?]	–	–	–
NC(=O)/C(=N\OC(=O)c1ccco1)c1nc(-c2ccc(Br)cc2)cs1	66[fluorescence artefact?]	–	–	–	–	–
O=C(NCc1ccccn1)C1CCC(=O)N1C1CCCCC1 (stereo not drawn)	82[fluorescence artefact?]	·	–	–	–	–
SMILES	ERa coact inh	MT1-MMP txn act	ERa coact pot	Candida biofilm	EphB4 antag	ERb coact inh
N=c1c(C(=O)NCc2ccco2)cc2c(=O)n3ccccc3nc2n1CCc1ccccc1	80.6[fluorescence artefact?]	–	–	–	–	50.4
COC(=O)C1=C(O)/C(=C\c2ccc(CNC(=O)C(=O)Nc3ccc(C)cc3)o2)N=C1C	72.3[fluorescence artefact?]	–	–	–	–	–
Cc1cccc(-c2cc(C(=O)NCCCn3ccnc3)c3ccccc3n2)c1	·	·	·	·	–	·
CC(=O)NC(CCS(C)(=O)=O)C(=O)Nc1ccc(F)cc1Cl (stereo not drawn)	–	–	–	–	–	–
COc1ccc2nc(NC(=O)CCc3nc(-c4ccccc4F)no3)sc2c1	–	–	204.0	–	–	–
CC(C)(C)NC(=O)/C=N/O	–	–	–	–	·	99[fluorescence artefact?]
CCC1=C2CC[C@H]3C(=O)N(c4ccccc4)C(=O)[C@H]3[C@H]2[C@@]2(Cc3ccccc3)C(=O)N(CC(=O)OC)C(=O)N2C1=O	·	–	·	·	·	·
Cn1c(CSc2nc3ccccc3s2)n[nH]c1=S	–	–	–	–	–	–
Cc1ccc(NC(=O)COc2ccccc2CNC(C)(C)CC(C)(C)C)cc1	–	–	–	–	–	–
Cc1ncoc1C(=O)Nc1ccccc1-c1ccccc1	–	–	–	–	–	–
O=C(NCc1ccco1)C(NS(=O)(=O)c1cccc2nsnc12)c1ccccc1 (stereo not drawn)	–	–	–	–	–	–
